Data on five compounds can be found in PubChem BioAssay.

The structures appear in SMILES notation. The source made the active and inactive calls.

Assay [1] relates to Plasmodium falciparum Sir2 (PF13_0152, Sir2A). The assay is described as follows: Plasmodium falciparum Sir2A binding compounds – biochemical, small-molecule microarray, 635 nm fluorescence, primary screen (AID 1098).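 Further: score merges spot fluorescence intensity with its signal-to-noise ratio.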 As to conditions: fluorescence 635 nm, higher = more signal.
Assay [2] can be described thus: probe aDKK1 binding to arrayed compounds – biochemical, biotinylated probe, 635/667 nm fluorescence, primary screen (AID 1099).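 Further: score merges 667nm spot fluorescence with signal to noise across triplicate slides.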 As to conditions: small-molecule microarray, higher = more signal.
Assay [3] is described as follows: probe aCHRDL2 binding to arrayed compounds – biochemical, biotinylated probe, 635/667 nm fluorescence, primary screen (AID 1100). As to conditions: small-molecule microarray, higher = more signal.
The nature of assay [4]: change in splice reporter luminescence, either direction, cell-based, HEK293, spliceosome inhibition project, primary screen (AID 1101).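 Further: HEK293 cells carrying a splicing-competent luciferase reporter gene; test concentration not given here.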 To be noted: HEK293 splicing luciferase reporter, 24 h, higher = more signal, called active from +8 up or from −8 down. (In general: In a reporter assay the amount or activity of a reporter protein is the signal.)
The target of assay [5] is Fibroblast growth factor 10 (Homo sapiens) (UniProt O15520). In words: compounds binding fibroblast growth factor 10 – biochemical, small-molecule microarray, 635 nm fluorescence, primary screen (AID 1102). As to conditions: FGF10 binding, fluorescence 635 nm, higher = more signal.
Chain of Fibroblast growth factor 10 (Homo sapiens) (O15520 whole entry, looked up): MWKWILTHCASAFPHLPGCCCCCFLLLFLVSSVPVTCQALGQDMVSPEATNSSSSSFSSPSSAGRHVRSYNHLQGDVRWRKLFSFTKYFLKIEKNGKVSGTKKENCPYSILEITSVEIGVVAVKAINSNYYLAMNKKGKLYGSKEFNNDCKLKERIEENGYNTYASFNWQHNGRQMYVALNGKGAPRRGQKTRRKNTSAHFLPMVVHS
Assay [6] has as its system glycogen synthase kinase-3 (GSK3A per assay name; protocol says GSK3B). The assay is described as follows: compounds binding glycogen synthase kinase-3 – biochemical, small-molecule microarray, 635 nm fluorescence, GSK3A, primary screen (AID 1103). Further: the record names both GSK3A and GSK3B. As to conditions: fluorescence 635 nm, higher = more signal.
Assay [7] has as its target Epidermal growth factor receptor (Homo sapiens) (UniProt P00533). In words: compounds binding epidermal growth factor receptor – biochemical, small-molecule microarray, 635 nm fluorescence, primary screen (AID 1104).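 Further: score merges 667 nm emission intensity with spot signal to noise over triplicate slides.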 To be noted: EGFR binding, higher = more signal.
In assay [8] the target is Follistatin-related protein 3 (Homo sapiens) (UniProt O95633). In words: compounds binding follistatin-related protein 3 – biochemical, small-molecule microarray, 635 nm fluorescence, primary screen (AID 1105).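 Further: score merges emission near 667 nm and signal to noise per printed spot across three slides.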 To be noted: FSTL3 binding, higher = more signal.
Chain of Follistatin-related protein 3 (Homo sapiens) (O95633 whole entry, looked up): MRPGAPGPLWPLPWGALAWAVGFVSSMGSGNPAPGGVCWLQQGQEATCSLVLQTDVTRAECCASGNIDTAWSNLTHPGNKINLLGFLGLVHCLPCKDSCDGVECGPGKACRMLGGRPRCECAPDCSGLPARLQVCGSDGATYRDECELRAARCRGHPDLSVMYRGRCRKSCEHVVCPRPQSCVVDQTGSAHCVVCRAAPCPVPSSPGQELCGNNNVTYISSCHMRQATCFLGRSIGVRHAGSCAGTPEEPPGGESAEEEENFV
In assay [9] the target is Dickkopf-related protein 1 (Homo sapiens) (UniProt O94907). The assay is described as follows: small molecules binding DKK1 protein – biochemical, small-molecule microarray, 635 nm fluorescence scan, primary screen (AID 1106).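 Further: score merges emission near 667 nm with signal to noise over three replicate slides.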 As to conditions: higher = more signal.
Chain of Dickkopf-related protein 1 (Homo sapiens) (O94907 whole entry, looked up): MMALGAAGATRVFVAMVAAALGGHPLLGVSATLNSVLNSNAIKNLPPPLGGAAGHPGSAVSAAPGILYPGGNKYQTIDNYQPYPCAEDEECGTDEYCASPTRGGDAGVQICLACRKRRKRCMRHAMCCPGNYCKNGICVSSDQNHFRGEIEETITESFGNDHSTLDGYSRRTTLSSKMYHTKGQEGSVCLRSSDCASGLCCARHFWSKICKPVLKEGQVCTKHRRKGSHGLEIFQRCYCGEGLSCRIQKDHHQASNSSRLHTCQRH
Assay [10] has as its system Inhibin beta A chain (activin A). In words: small molecules binding activin A – biochemical, small-molecule microarray, 635 nm fluorescence scan, primary screen (AID 1107).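 Further: mouse activin A protein probed at 4.33 µg/mL on printed slides; score merges bound-protein fluorescence near 667 nm with spot signal-to-noise.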 As to conditions: INHBA, higher = more signal.
Assay [11] concerns Human papillomavirus type 1a protein E7 (residues 44-93). In words: small molecules binding HPV E7 44-93 – biochemical, small-molecule microarray, residues 44-93, 635 nm fluorescence, primary screen (AID 1108).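 Further: E7 fragment applied at 1 µg/mL in TBST for 1 h at 4 C; score combines spot fluorescence with its signal to noise ratio.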 As to conditions: fluorescence 635 nm, higher = more signal.
A short description of assay [12]: hepatitis C replication reporter changes, two-sided – Huh7 cells, luciferase reporter, HCV replication inhibitor project, primary screen (AID 1109).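 Further: huh7 hepatoma cells harbouring a luciferase neomycin HCV replicon reporter; luciferase luminescence as measure of HCV replicon replication; test concentration not given here.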 As to conditions: Huh7 HCV replicon luciferase reporter, 48 h; higher = more signal.
The target of assay [13] is Left-right determination factor 2 (Homo sapiens) (UniProt O00292). In words: small molecules binding LEFTY2 protein – biochemical, small-molecule microarray, 635 nm fluorescence scan, primary screen (AID 1110). To be noted: higher = more signal.
Chain of Left-right determination factor 2 (Homo sapiens) (O00292 whole entry, looked up): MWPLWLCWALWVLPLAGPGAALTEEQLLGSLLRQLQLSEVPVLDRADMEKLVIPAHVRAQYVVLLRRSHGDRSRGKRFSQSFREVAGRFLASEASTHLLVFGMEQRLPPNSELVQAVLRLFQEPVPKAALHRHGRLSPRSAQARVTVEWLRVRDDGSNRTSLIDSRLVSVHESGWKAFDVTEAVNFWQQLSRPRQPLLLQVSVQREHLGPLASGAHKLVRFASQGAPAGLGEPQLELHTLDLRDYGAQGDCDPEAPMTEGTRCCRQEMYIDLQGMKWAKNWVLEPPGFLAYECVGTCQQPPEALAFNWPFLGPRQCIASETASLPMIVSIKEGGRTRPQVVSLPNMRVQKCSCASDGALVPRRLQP
Assay [14] addresses Calmodulin-1 (Homo sapiens) (UniProt P0DP23). In words: small molecules binding calmodulin-1 with EGTA – biochemical, small-molecule microarray, Cy5-labelled CALM1, profiling panel (AID 1111).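 Further: labelled calmodulin applied in Tris saline Tween buffer holding calcium plus EGTA and DTT.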 To be noted: Cy5-CALM1 binding fluorescence, higher = more signal.
Assay [15] has the same target. The assay is described as follows: small molecules binding Ca-loaded calmodulin-1 – biochemical, small-molecule microarray, Cy5-labelled CALM1, plus calcium, artefact control for SMM control-protein annotation, profiling panel (AID 1112).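 Further: score merges spot fluorescence with signal to noise from triplicate slides.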 To be noted: Cy5-CALM1 binding fluorescence, higher = more signal.
Assay [16] can be described thus: probe aWnt5a binding to arrayed compounds – biochemical, biotinylated probe, 635/667 nm fluorescence, primary screen (AID 1113).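 Further: score merges 667 nm fluorescence intensity with signal-to-noise per printed feature.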 To be noted: small-molecule microarray, higher = more signal.
Assay [17] is described as follows: probe aShh binding to arrayed compounds – biochemical, biotinylated probe, 635/667 nm fluorescence, primary screen (AID 1114).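 Further: probe is biotin-labelled aShh protein from a stem cell growth factor screen; measures binding of labelled protein to compounds printed on the slide; score merges feature fluorescence at 667 nm with signal-to-noise.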 As to conditions: small-molecule microarray, higher = more signal.
A short description of assay [18]: probe aNog binding to arrayed compounds – biochemical, biotinylated probe, 635/667 nm fluorescence, primary screen (AID 1115).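 Further: probe is biotinylated aNog protein used at 0.15 µg/mL for 1 h at 4 C; z-score combines 667 nm fluorescence of each spot with its signal to noise.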 To be noted: small-molecule microarray, higher = more signal.
Assay [19] addresses Torsin-1A-interacting protein 1 (Homo sapiens) (UniProt Q5JTV8). The assay is described as follows: compound microarray binding of lysate hLAP1 – cell lysate, small-molecule microarray, COS7 lysate, 635/667 nm fluorescence, primary screen (AID 1116). To be noted: 635 nm fluorescence, higher = more signal.
In assay [20] the target is Alpha-bungarotoxin (Bungarus multicinctus) (UniProt P60615). In words: compounds binding labelled alpha-BTX control protein – biochemical, small-molecule microarray, Alexa647 label, 635/667 nm fluorescence, artefact control for SMM control protein annotation, profiling panel (AID 1117). As to conditions: alpha-BTX-A647 binding fluorescence, higher = more signal.
Chain of Alpha-bungarotoxin (Bungarus multicinctus) (P60615 whole entry, looked up): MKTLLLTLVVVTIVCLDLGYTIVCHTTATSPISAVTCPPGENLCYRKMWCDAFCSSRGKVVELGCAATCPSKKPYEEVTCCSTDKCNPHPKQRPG

Chain of Torsin-1A-interacting protein 1 (Homo sapiens) (Q5JTV8 whole entry, looked up): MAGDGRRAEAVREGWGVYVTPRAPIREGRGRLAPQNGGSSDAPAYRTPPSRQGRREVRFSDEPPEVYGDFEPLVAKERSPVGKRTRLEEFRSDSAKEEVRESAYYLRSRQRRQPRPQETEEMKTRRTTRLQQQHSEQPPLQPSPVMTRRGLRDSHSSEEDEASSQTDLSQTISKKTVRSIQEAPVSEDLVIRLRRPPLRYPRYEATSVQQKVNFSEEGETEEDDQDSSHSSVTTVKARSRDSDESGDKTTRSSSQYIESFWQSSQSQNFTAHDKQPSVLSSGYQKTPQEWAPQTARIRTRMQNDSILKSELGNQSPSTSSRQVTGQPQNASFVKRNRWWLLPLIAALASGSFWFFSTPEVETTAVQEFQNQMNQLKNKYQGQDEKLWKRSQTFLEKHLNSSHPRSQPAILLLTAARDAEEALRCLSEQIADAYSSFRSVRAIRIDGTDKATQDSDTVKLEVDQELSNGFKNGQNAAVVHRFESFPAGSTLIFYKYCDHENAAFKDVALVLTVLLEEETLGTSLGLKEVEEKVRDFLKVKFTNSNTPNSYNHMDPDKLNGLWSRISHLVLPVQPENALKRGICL
Chain of Epidermal growth factor receptor (Homo sapiens) (P00533 whole entry, looked up): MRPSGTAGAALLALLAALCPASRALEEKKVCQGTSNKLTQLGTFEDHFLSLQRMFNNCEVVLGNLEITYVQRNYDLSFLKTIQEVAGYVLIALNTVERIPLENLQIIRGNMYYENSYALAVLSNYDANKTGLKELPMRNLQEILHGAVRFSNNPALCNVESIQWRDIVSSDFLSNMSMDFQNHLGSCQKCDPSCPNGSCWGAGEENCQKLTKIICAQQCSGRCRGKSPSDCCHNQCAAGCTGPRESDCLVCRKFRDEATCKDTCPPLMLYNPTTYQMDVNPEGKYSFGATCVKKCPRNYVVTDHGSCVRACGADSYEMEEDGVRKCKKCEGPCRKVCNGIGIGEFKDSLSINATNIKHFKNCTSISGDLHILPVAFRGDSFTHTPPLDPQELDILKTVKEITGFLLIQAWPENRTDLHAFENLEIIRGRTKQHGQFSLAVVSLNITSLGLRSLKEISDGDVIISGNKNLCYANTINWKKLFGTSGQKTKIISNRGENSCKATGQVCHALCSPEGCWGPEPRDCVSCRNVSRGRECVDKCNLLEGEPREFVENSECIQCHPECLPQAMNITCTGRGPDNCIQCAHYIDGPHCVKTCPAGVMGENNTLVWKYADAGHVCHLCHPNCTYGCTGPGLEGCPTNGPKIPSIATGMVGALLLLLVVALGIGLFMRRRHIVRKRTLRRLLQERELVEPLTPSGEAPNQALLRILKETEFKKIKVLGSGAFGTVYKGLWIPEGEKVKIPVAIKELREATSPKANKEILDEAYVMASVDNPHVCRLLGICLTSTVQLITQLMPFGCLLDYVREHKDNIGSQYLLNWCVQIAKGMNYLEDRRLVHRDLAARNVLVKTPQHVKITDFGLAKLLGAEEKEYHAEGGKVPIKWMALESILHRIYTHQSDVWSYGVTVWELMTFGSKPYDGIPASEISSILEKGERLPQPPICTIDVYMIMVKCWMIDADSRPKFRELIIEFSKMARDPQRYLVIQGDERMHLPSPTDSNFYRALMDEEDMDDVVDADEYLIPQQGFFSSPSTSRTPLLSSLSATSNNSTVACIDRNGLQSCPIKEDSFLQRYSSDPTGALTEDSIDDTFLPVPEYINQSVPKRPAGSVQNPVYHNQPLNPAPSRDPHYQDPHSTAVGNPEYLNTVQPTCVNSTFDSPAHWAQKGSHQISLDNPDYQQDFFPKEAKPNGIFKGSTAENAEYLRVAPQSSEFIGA

Take `[N-]=[N+]=Nc1ccccc1[C@@H]1OC(c2ccc(OCCCO)cc2)=N[C@]1(Cc1ccccc1)C(=O)NCC(O)CO` (stereo not given in full): the composite z-score is 1.08 in [1]; 1.33 in assay [2]; 1.4 in [3]; 0.915 in assay [5]; -0.216 in assay [6]; -0.433 in assay [7]. Also, the composite z-score in [8] is 0.18; in [9], -0.647; in [10] it was 1.09; in [11] it was 0.883; in [13], -0.879; in assay [14], 2.21. The composite z-score is 1.18 in assay [15]; 0.0189 in assay [16]; 0.4 in [17]; -0.4 in assay [18]; 2.95 in assay [19]; 2.56 in [20]. Moreover, the figures for the z-score in assay [4] and in [12] were -1.37 (inactive) and -1.34, respectively.

As to `COc1cccc(/C=C/C=O)c1`, the composite z-score is -0.663 in assay [1]; 0.24 in [2]; -0.326 in [3]; 0.393 in assay [5]; 0.0414 in assay [6]; 0.417 in assay [7]. The composite z-score in assay [8] was 0.237; in [9], 0.339; in assay [10], -0.115; in assay [11], 0.105; in assay [13], 0.402; in assay [14], 0.0577. The composite z-score in assay [15] was -0.363; in assay [16], 0.185; in assay [17] it was 0.218; in assay [18] it was -0.354; in assay [19] it was 0.185; in assay [20], -0.124. The z-score in assay [4] was 0.85 (inactive); in assay [12], -0.56.

`CCOC(=O)[C@H]1[C@@H]2C(=O)N3CCC[C@H]3[C@H](O[Si](C(C)C)(C(C)C)C(C)C)[C@H]2C=C2CCN(S(=O)(=O)c3ccc(C)cc3)C[C@H]21`: the composite z-score is 0.779 in assay [1]; -0.341 in assay [2]; -0.535 in [3]; 1 in assay [5]; 0.938 in assay [6]; 0.586 in assay [7]. In addition, the composite z-score in assay [8] came out at 0.766; in assay [9], 0.593; in assay [10] it was 0.141; in assay [11] it was 1.28; in assay [13], 0.637; in [14], 0.791. In addition, the composite z-score in assay [15] is -0.185; in [16] it was -0.0379; in [17], 0.0815; in [18], -0.709; in [19] it was 0.694; in assay [20], 0.962. Besides, the z-score is -1.73 (inactive) in [4] and -3.6 in assay [12].

Turning to `CN(C)CCCNC(=O)[C@@]1(C)c2ccccc2C(=O)N(Cc2ccccc2)[C@H]1c1ccc(CO)cc1`, the composite z-score in assay [1] is 1.71; in assay [2], -0.719; in assay [3] it was 0.683; in assay [5] it was -0.476; in assay [6], -0.35; in assay [7] it was -1.48. The composite z-score in [8] is -0.456; in assay [9] it was 0.0494; in assay [10], 1; in assay [11], -0.775; in [13] it was -0.157; in [14], -1.06. In addition, the composite z-score in assay [15] is -1.12; in [16], 0.0026; in assay [17], -0.138; in assay [18], -0.33; in assay [19], -0.281; in [20], -0.358. For the same compound, the z-score in assay [4] was 0.711 (inactive); in assay [12], -1.94.

For the compound `CN(C)c1ccc(C(O)C2C=CC3C(=O)N(c4ccccc4)C(=O)C3N2Nc2ccc([N+](=O)[O-])cc2)cc1` (stereo not given), the composite z-score was 1.53 in [1]; 0.604 in [2]; 1.16 in assay [3]; 0.704 in [5]; 1.29 in assay [6]; 0.332 in assay [7]. The composite z-score in [8] is 0.974; in [9] it was -0.204; in assay [10], 1.4; in assay [11], 1.37; in assay [13], -0.162; in assay [14], 0.603. The composite z-score in assay [15] is -0.534; in assay [16], 0.0809; in [17], 0.0697; in [18], 0.638; in [19] it was 0.926; in assay [20], 1.46. For the same compound, the values for the z-score in assay [4] and in [12] were -0.0025 (inactive) and -1.52, respectively.
